# Data taken from the supplement of paper PMC10849652.
# Targets with a hit are over-represented here; the source holds about 8,800 in all. About 0.5% of all pairs of compound and target were hits. Unmarked numbers belong to inactive results.
# Tests used:
# Test in all cases: log2 fold change, soluble protein after heating vs DMSO (PISA); higher = thermal stabilisation; K562 lysate, 10 uM; active = over 0.2 and 3.5 SD of the protein, either way, in both replicates (recomputed)
# [1] = compound: NCC(=O)Nc1ccc(-n2nc(C(F)(F)F)cc2-c2ccc3c(ccc4ccccc43)c2)cc1
# Outline: (§1)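 Values give the log-two fold change in thermal stability against solvent controls, from duplicates. Crude K562 extract at 1 mg/mL protein, made by dounce homogenisation in PBS pH 7.4 with 1 mM MgCl2, was treated with 10 μM compound for 30 min. After 3 min heating across 48°C-58°C, aliquots were pooled, adjusted to 0.5% NP-40 at 4°C and centrifuged at 21,000xg for 90 min. The supernatant was measured by TMTpro 16plex LC-MS/MS with channel sums equalised.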
# vorinostat = compound: O=C(CCCCCCC(=O)Nc1ccccc1)NO [vorinostat]
# Outline: as §1
# silmitasertib = compound: O=C(O)c1ccc2c(c1)nc(Nc1cccc(Cl)c1)c1ccncc12 [silmitasertib]
# Outline: as §1
# [2] = compound: O=C1NC(=O)C(c2cnc3ccccn23)=C1c1cn2c3c(cc(F)cc13)CN(C(=O)N1CCCCC1)CC2
# Outline: as §1
# entospletinib = compound: c1cn2cc(-c3ccc4cn[nH]c4c3)nc(Nc3ccc(N4CCOCC4)cc3)c2n1 [entospletinib]
# Outline: as §1
# UniProt Q01628, sequence (Q01628 whole entry, looked up): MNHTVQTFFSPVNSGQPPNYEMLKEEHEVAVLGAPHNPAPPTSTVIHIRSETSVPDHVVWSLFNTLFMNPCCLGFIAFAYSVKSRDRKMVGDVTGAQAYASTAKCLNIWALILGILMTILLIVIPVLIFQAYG
# UniProt Q99795, sequence (Q99795 whole entry, looked up): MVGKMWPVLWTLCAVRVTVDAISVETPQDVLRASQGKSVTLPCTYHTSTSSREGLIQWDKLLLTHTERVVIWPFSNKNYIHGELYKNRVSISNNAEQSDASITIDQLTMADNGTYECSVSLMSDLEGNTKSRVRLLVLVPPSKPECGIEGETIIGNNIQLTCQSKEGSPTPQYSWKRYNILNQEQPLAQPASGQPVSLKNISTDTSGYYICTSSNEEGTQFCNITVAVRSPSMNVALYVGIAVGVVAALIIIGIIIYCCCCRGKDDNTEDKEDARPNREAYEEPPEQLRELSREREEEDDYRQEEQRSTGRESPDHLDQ
# UniProt Q9NVH2, sequence (Q9NVH2 whole entry, looked up): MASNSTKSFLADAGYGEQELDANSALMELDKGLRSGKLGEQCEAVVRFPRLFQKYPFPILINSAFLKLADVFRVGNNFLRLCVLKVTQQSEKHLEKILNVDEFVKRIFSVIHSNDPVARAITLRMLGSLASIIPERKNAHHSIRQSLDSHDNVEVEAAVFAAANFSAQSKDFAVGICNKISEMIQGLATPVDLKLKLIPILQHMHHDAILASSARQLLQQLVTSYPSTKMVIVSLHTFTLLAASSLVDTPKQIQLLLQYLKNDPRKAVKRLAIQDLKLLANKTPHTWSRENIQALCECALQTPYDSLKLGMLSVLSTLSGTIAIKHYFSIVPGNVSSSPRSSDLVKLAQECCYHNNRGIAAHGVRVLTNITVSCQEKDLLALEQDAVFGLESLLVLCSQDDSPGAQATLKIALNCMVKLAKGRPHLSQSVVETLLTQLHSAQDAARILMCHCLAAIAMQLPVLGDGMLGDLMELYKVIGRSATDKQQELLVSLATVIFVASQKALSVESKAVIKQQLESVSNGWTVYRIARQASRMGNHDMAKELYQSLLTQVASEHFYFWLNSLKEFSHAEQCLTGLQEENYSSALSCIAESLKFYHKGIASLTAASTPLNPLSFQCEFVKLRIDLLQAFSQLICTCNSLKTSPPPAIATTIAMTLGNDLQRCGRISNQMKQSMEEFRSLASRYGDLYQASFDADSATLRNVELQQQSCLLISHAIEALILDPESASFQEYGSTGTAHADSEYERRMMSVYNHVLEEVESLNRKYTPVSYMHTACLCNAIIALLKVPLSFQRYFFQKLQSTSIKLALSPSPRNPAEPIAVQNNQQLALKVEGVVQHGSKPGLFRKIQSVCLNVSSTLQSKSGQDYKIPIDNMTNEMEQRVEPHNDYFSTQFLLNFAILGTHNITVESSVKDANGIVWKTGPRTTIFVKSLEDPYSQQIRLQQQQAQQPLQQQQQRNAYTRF
# UniProt Q3T8J9, sequence (Q3T8J9 whole entry, looked up): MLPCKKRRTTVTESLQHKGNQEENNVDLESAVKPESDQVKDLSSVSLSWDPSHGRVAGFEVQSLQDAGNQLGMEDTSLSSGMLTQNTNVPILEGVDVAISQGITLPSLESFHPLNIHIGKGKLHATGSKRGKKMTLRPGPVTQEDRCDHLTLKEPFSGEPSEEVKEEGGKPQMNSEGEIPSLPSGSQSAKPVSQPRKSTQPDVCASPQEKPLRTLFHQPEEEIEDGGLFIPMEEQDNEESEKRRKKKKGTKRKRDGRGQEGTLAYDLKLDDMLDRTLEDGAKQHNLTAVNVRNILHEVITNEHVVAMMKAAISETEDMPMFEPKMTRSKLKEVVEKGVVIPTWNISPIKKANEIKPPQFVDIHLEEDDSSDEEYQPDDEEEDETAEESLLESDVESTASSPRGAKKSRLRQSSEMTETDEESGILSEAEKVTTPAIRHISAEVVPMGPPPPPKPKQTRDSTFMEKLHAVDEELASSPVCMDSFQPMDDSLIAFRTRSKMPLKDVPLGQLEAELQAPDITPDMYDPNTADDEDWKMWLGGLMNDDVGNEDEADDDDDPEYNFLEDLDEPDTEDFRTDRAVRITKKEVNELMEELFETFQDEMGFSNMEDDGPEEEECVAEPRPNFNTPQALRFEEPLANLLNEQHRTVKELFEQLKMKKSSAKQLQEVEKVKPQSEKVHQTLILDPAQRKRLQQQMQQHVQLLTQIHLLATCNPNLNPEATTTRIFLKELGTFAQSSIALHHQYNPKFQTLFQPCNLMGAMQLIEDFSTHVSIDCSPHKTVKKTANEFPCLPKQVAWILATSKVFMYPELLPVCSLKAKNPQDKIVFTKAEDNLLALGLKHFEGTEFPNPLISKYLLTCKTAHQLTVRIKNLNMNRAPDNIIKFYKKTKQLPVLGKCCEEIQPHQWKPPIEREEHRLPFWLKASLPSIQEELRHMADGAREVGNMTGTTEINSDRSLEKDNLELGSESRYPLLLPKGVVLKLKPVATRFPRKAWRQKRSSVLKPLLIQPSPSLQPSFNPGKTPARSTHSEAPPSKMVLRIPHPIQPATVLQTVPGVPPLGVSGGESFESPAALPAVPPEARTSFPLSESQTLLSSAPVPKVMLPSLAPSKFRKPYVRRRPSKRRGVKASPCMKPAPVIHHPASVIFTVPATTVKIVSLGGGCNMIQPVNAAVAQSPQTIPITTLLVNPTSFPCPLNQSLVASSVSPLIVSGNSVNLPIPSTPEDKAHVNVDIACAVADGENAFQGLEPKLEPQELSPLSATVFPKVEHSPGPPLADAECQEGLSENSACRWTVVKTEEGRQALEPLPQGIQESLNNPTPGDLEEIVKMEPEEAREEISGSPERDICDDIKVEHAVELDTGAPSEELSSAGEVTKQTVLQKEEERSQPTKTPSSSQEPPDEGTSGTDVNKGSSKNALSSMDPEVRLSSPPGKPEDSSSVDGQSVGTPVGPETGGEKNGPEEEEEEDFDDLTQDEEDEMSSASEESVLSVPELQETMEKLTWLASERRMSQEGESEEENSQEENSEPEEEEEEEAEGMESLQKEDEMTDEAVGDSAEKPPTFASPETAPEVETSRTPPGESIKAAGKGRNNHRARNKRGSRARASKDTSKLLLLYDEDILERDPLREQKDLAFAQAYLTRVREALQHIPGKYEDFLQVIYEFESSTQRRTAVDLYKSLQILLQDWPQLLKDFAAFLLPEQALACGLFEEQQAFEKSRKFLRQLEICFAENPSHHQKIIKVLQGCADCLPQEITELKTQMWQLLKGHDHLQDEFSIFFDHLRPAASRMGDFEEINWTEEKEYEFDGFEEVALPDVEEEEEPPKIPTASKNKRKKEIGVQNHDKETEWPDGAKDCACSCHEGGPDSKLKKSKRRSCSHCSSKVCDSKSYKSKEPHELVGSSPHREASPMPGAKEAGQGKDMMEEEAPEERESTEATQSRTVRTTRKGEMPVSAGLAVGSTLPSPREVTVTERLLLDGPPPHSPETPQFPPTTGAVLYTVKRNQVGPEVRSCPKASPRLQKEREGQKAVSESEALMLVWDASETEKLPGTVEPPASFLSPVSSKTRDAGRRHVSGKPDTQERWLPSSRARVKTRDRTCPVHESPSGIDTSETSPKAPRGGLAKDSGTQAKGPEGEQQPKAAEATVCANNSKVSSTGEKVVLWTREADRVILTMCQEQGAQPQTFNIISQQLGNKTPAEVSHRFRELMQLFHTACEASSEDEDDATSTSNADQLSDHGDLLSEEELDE
# UniProt Q9HAV0, sequence (Q9HAV0 whole entry, looked up): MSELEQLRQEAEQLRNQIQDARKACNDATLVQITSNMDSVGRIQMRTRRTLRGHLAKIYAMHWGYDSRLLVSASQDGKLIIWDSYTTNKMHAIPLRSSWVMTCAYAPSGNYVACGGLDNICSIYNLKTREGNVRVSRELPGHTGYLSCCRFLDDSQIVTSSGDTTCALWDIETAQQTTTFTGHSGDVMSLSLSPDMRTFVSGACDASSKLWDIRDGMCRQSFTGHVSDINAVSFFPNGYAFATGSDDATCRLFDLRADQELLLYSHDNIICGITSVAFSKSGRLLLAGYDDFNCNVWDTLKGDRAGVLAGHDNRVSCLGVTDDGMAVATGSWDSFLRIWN
# UniProt P28161, sequence (P28161 whole entry, looked up): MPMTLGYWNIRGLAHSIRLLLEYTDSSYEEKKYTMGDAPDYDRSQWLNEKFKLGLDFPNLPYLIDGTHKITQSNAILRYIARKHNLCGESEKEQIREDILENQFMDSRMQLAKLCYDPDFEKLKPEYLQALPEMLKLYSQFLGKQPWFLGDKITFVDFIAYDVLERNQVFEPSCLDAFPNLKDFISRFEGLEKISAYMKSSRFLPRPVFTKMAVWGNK
# UniProt P15104, sequence (P15104 whole entry, looked up): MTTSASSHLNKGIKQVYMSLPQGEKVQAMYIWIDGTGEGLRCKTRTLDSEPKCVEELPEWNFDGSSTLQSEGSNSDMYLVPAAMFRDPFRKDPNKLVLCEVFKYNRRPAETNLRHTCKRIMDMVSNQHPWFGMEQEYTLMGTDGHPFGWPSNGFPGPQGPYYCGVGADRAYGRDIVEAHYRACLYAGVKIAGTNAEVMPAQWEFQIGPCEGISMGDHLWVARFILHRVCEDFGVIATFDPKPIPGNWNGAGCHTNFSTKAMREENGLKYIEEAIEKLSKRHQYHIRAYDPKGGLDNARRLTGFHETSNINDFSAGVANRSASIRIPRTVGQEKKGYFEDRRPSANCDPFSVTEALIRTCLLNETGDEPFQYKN
# UniProt P17096, sequence (P17096 whole entry, looked up): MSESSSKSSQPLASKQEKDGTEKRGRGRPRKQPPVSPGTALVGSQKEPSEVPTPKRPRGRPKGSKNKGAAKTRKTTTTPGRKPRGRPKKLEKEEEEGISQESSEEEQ
# UniProt P22692, sequence (P22692 whole entry, looked up): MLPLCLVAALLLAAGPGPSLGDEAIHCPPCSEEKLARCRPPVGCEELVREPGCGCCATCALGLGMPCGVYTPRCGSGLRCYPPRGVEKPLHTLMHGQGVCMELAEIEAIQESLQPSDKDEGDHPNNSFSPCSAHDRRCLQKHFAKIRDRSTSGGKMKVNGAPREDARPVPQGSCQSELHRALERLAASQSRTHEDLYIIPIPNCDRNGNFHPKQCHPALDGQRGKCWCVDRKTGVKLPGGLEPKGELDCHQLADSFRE
Target,log2 fold change [1],log2 fold change (vorinostat),log2 fold change (silmitasertib),log2 fold change [2],log2 fold change (entospletinib)
GON4L (UniProt Q3T8J9),-0.051,-0.162,0.066,-0.076,0.067
INF2 (UniProt Q27J81),-0.023,-0.333 (active),-0.027,0.018,-0.09
HDGFL2 isoform 2 (UniProt Q7Z4V5),0.02,0.117,-0.013,0.01,-0.012
HAUS7 isoform 2 (UniProt Q99871),-0.091,-0.416 (active),-0.029,-0.026,-0.124
GNL3 (UniProt Q9BVP2),0.017,-0.142,0.008,-0.041,0.018
KDM1A (UniProt O60341),0.01,-0.163,0.009,-0.009,0.01
GNE isoform 2 (UniProt Q9Y223),0.056,-0.443 (active),0.023,0.012,0.017
IGF2BP2 (UniProt Q9Y6M1),-0.016,-0.239 (active),0.088,0,0.026
IMMT (UniProt Q16891),-0.005,0.056,0.033,0.016,0.017
HMGA1 (UniProt P17096),0.056,0.111,0.001,0.038,-0.011
HDHD5 (UniProt Q9BXW7),0.018,-0.249 (active),0.043,-0.002,-0.059
IGFBP4 (UniProt P22692),,0.049,-0.026,0.023,
KIAA0930 isoform 2 (UniProt Q6ICG6),0.046,,,-0.057,0.062
IFITM3 (UniProt Q01628),-0.02,0.067,-0.129,0.069,0.059
HNRNPUL1 (UniProt M0R247),,0.197,-0.037,,
HMGA1 isoform 2 (UniProt P17096),,0.205,-0.047,0.128,
IRAK4 (UniProt Q9NWZ3),-0.031,-0.218,0.055,-0.106,0.042
HDAC10 (UniProt Q969S8),0.147,0.211,0.156,-0.032,0.053
ITPKA (UniProt P23677),0.033,-0.36 (active),0.09,-0.101,0.081
GTPBP6 (UniProt O43824),0.069,,,,0.255
GNB4 (UniProt Q9HAV0),,0.006,0.017,-0.059,0.029
HSPA8 (UniProt E9PN89),,-0.01,0.016,-0.017,-0.024
HNRNPD (UniProt D6RF44),,,,-0.04,

Target,log2 fold change [1],log2 fold change (vorinostat),log2 fold change (silmitasertib),log2 fold change [2],log2 fold change (entospletinib)
JAK3 (UniProt P52333),-0.319,,,-0.002,
GLUL (UniProt P15104),0.008,0.13,0.006,-0.096,0.116
HNRNPUL2 (UniProt Q1KMD3),0.029,-0.017,0.022,-0.023,-0.032
ITPR2 (UniProt Q14571),,-0.965 (active),0.024,,
HLTF (UniProt Q14527),0.046,-0.246 (active),0.101,-0.101,0.017
HSPBAP1 (UniProt Q96EW2),,-0.07,0.044,-0.014,-0.125
HMGN4 (UniProt O00479),-0.095,0.192,-0.012,0.067,0.163
HOMER3 (UniProt Q9NSC5),,,,-0.022,
IMPDH2 (UniProt H0Y4R1),-0.044,,,0.05,-0.042
HDAC2 (UniProt Q92769),0.001,,-0.002,0.057,-0.005
INTS3 (UniProt Q68E01),0.049,-0.244 (active),0.015,-0.063,0.009
IPP (UniProt Q9Y573),0.04,-0.633 (active),0.205,,0.074
ITGB1BP2 (UniProt Q9UKP3),0.053,,,,0.107
HMGN5 (UniProt Q5JSK9),,,,,-0.187
GPLD1 (UniProt P80108),,,,0.366,
ISL2 (UniProt Q96A47),,-0.026,0.04,0.179,
HYDIN (UniProt Q4G0P3),0.028,,,,-0.005
GPA33 (UniProt Q99795),0.041,0.14,0.051,,0.017
INTS7 (UniProt Q9NVH2),0.017,-0.149,-0.011,0.189,0.03
IRS2 (UniProt Q9Y4H2),,-0.034,-0.065,0.14,
ITPRIP (UniProt Q8IWB1),,-0.33,0.095,,
HNRNPM (UniProt M0QZM1),0.125,,,0.038,0
GSTM2 (UniProt P28161),0.017,0.323 (active),0.378 (active),,0.044
